Source: PubChem BioAssay AID2417 (National Center for Advancing Translational Sciences (NCATS), 2010)
Among all 140,000 compounds or so, about 4,300 (3.1%) were called active. Inconclusive results (about 21%) are left out.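 The calls were made as follows: active = readout at or below -70, meaning at least 70% loss of cells showing the perinucleolar compartment, a nuclear body marking cancer cells; inconclusive = readout between -30 and a set limit; inactive = the rest.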 This excerpt belongs to a sample that is enriched for actives.

Test: High Content Assay for Compounds that inhibit the Assembly of the Perinucleolar Compartment;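 also: plate controls were DMSO wells for no effect and camptothecin positive control wells for full effect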
Conditions: PC3M PTB-GFP, PNC prevalence imaging, 16 h; at 10 µM; hits give low values
Procedure, shortened: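 PC3M cells stably expressing PTB-GFP, 750–1000 cells/well, treated 16 h at 37 °C with compound (23 nl of library stock), in duplicate. After paraformaldehyde fixation and Hoechst stain, imaged at 20x; PNC prevalence scored by image analysis.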

Row | Compound | activity change (PNC), negative = inhibition
1 | C=CCNC(=O)/C=C/c1ccc(C(C)C)cc1 | 29.5% (inactive)
2 | Cc1nnc(NC(=O)/C=C/c2ccco2)s1 | -22.5% (inactive)
3 | O=C(Nc1cccc2ccccc12)N1CCN(Cc2ccc3c(c2)OCO3)CC1 | -95.4% (active)
4 | COc1ccc(CC(=O)Nc2c3c(nn2-c2cccc(Cl)c2)CS(=O)C3)cc1 (stereo not given) | -119% (active)
5 | Cc1cnc(NC(=O)CSc2c(Cl)cccc2Cl)s1 | 79.3% (inactive)
6 | CC(=O)NC(Cc1ccccc1)C(=O)NC1CCN(c2ncccc2[N+](=O)[O-])CC1 (stereo not given) | 23.2% (inactive)
7 | COc1ccc2c(c1)C(SCC(=O)NCc1ccccc1)CC(C)(C)O2 (stereo not given) | 27.2% (inactive)
8 | CC(=O)Nc1ccc(OC(=O)COc2ccc(Br)cc2)cc1 | 36.4% (inactive)
9 | CC1(C)Cc2cccc(OCC(=O)Nc3nccs3)c2O1 | -87.8% (active)
10 | COc1cc(OC)cc(C(=O)NCCSCc2ccco2)c1 | -94.6% (active)
11 | Cc1cccc(N=C2NN=C(c3c[nH]c4ccccc34)CS2)c1 | 57.4% (inactive)
12 | CC(C)(C)NC(=O)Cn1nnc(-c2ccccc2Cl)n1 | 25.1% (inactive)
13 | Fc1ccc2c(c1)C(c1cccnc1)=NNC(c1cccs1)=N2 | 17.9% (inactive)
14 | C=CCNC(=O)/C(=C\c1cccc([N+](=O)[O-])c1)NC(=O)c1ccccc1 | 48.8% (inactive)
15 | CNS(=O)(=O)c1ccc(N2CCCC2=O)c([N+](=O)[O-])c1 | -24.4% (inactive)
16 | O=C(CCN1C(=O)C2C3C=CC(C3)C2C1=O)Nc1ccccc1F (stereo not given) | 25% (inactive)
17 | CCCCc1cc(=O)oc2cc(C)cc(OCc3nn[nH]n3)c12 | 9.68% (inactive)
18 | COc1ccc(/C(C)=N/Nc2cc(C(F)(F)F)ccc2Cl)c(OC)c1 | -13.2% (inactive)
19 | N/C(=N\c1nc2ccccc2o1)NC(=O)C(Cc1ccccc1)N1C(=O)c2ccccc2C1=O (stereo not given) | -100% (active)
20 | COc1ccc(/C(C)=N/NC(=O)CCC(=O)Nc2ccc(Cl)cc2Cl)c(OC)c1 | -10.3% (inactive)

Row | Compound | activity change (PNC), negative = inhibition
21 | O=C(COC(=O)Cc1ccc(Br)cc1)Nc1c(F)c(F)c(F)c(F)c1F | 16.2% (inactive)
22 | O=C(COc1ccc2oc3c(c2c1)CCCC3)Nc1ccccn1 | -26.2% (inactive)
23 | COc1cccc(/C=N/Nc2ncc(C(F)(F)F)cc2Cl)c1O | -85.6% (active)
24 | CC(=O)c1ccc(NC(=S)NC(=O)CC(C)C)cc1 | 18.7% (inactive)
25 | CN1CCC(=NNC(=O)c2ccc(N(Cc3ccc(Cl)cc3)S(C)(=O)=O)cc2)CC1 | -4.47% (inactive)
26 | COC1=CCC2([N+](=O)[O-])CN(CC(=O)O)CC1([N+](=O)[O-])C2 (stereo not given) | 6.59% (inactive)
27 | COc1cc(C2C(C(=O)Nc3ccccc3OC)=C(C)Nc3ncnn32)ccc1O (stereo not given) | 17.6% (inactive)
28 | O=C(COC(=O)c1cc(=O)[nH]c2ccccc12)Nc1nc(-c2cccc(Br)c2)cs1 | 21.6% (inactive)
29 | O=C(COC(=O)c1c2c(nc3ccccc13)CCCC2)c1ccc(Br)s1 | 17.9% (inactive)
30 | O=C(CNCc1ccc(F)cc1)Nc1ccccc1-c1ccccc1 | 23.9% (inactive)
31 | COc1ccc(S(=O)(=O)Nc2ccc3oc(C)c(C(C)=O)c3c2)cc1 | 56.6% (inactive)
32 | Cc1ccc(C(=O)/C=C/c2c(C)nn(-c3ccccc3)c2Cl)cc1 | -11.1% (inactive)
33 | COC(=O)c1sccc1NC(=O)COc1ccc(Cl)cc1 | -3.53% (inactive)
34 | CN(CC(=O)NCCc1ccccc1)S(=O)(=O)c1cnc[nH]1 | -5.8% (inactive)
35 | c1ccc(-c2nnc(SCc3nc4ccccc4[nH]3)o2)cc1 | 25.5% (inactive)
36 | O=C(c1ccc(-n2cnnn2)cc1)N1CCN(C(c2ccccc2)c2ccccc2)CC1 | -100% (active)
37 | CCOC(=O)c1cc2n(c1N)-c1ccccc1C2=O | 32% (inactive)
38 | CN1CCN(CC(=O)Nc2sc3c(c2C#N)CCC(C(C)(C)C)C3)CC1 (stereo not given) | -86.5% (active)
39 | Cc1nonc1NC(=O)c1ccccc1Br | -15.2% (inactive)
40 | Cc1cccc(NC(=O)C2CC(=O)OC23CCCC3)c1 (stereo not given) | -100% (active)

Row | Compound | activity change (PNC), negative = inhibition
41 | O=C(Nc1ccc2c(c1)OCCO2)c1ccncc1 | -27.2% (inactive)
42 | COc1cccc(/C=N/NC(=O)CNC(=O)c2ccc(S(=O)(=O)N3CCOCC3)cc2)c1OC | 69.9% (inactive)
43 | COC(=O)NNC(=O)C1CCC(C)CC1 (stereo not given) | 21.6% (inactive)
44 | Cc1cccc(NC(=O)/C=C/c2ccc3c(c2)OCO3)n1 | 46% (inactive)
45 | COc1ccccc1-c1nnc(NC(=O)c2ccc3ncsc3c2)o1 | -121% (active)
46 | CCCCOc1ccc(C(=O)NCC(=O)OCC(=O)N2CCN(S(=O)(=O)c3ccc(C)cc3C)CC2)cc1 | 24.8% (inactive)
47 | COc1ccccc1NC(=O)C1=C(C)Nc2ncnn2C1c1ccc(C)o1 (stereo not given) | -27.1% (inactive)
48 | CCCCC(=O)Nc1ccc(C(=O)Nc2cc(C(F)(F)F)ccc2Cl)cc1 | 22.8% (inactive)
49 | c1ccc2[nH]c(NCCN3CCOCC3)nc2c1 | -1.68% (inactive)
50 | COc1ccccc1Oc1ccc(N/C=C2/CCCC2=O)cc1 | 39.1% (inactive)
51 | Cc1ccc(S(=O)(=O)NCC(=O)N2CCN(c3ccccn3)CC2)cc1 | -10% (inactive)
52 | COc1ccc(CC(=O)Nc2ccc(C(=O)NC(C)(C)C)cc2)cc1 | -85% (active)
53 | Nc1cccc(-c2cc(-c3ccccc3)nc(-c3cccc(N)c3)n2)c1 | -112% (active)
54 | CC(=O)Nc1ccc(N2CCOCC2)c(C(=O)Nc2cccc(C)c2)c1 | -7.92% (inactive)
55 | CCCCn1c(SCC(=O)N2CCC(C(=O)OCC)CC2)nc2cc(S(N)(=O)=O)ccc21 | -100% (active)
56 | O=C(CCc1ccc(S(=O)(=O)N2CCOCC2)cc1)NN=C1CCCCCCC1 | -25.6% (inactive)
57 | O=C(COc1ccc(Cl)cc1)NCCSc1ccccc1 | 8.59% (inactive)
58 | Cc1nc(SCc2ccc(F)cc2)c([N+](=O)[O-])[nH]1 | 17.5% (inactive)
59 | Cc1cc(C)c2c(n1)sc1c(=O)n(-c3ccccc3)c(=O)[nH]c12 | 19.8% (inactive)
60 | C=CCn1c(SCc2c(C(=O)OC)sc(N)c2C(=O)OC)nnc1-c1ccc(Cl)cc1 | 7.94% (inactive)
